Assay results reported in PubChem BioAssay (NCATS).
Results filed as inconclusive are left out. Activity calls are given as the source filed them. Unless noted, the call rests on the fitted dose curve; in most records, active means well fitted curve in the direction sought with a large enough effect; inconclusive means small, poorly fitted or top-dose-only effect, or another doubt; inactive means no such curve, though single readings can be large; an effect the other way counts as inactive or inconclusive.

Assays:
[1] = test system: Zika virus NS2B-NS3 protease (linked construct); assay: Primary screen NINDS Rhodamine qHTS for Zika virus inhibitors (AID 1347160); further: nearly all actives have a fitted effect of over 55% in size
How it was run: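 Kinetic fluorescence (Ex 480 nm, Em 540 nm) over 15 min with 1.5 microM Rhodamine110 peptide and 25 nM linked protease.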

[2] = OV-KATE Cancer Cell Toxicity qHTS against the NCATS CANVASS Library (AID 1347345)
How it was run: (§1)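 ATP content after 72 h treatment, detected by CellTiter-Glo luminescence (15min room-temperature development), reflects cell viability. Wells contained 1000 cells and received compounds at 11 concentrations.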

[3] = UWB1.289 Cancer Cell Toxicity qHTS against the NCATS CANVASS Library (AID 1347347); further: potency means the concentration at half of the fitted maximal effect; nearly all actives have a fitted effect of over 60% in size
How it was run: as §1

[4] = OV-SAHO Cancer Cell Toxicity qHTS against the NCATS CANVASS Library (AID 1347348); further: series mostly up to about 38 µM; nearly all actives have a fitted effect of over 55% in size
How it was run: as §1

[5] = UWB1.289-WTBRCA1 Cancer Cell Toxicity qHTS against the NCATS CANVASS Library (AID 1347354); further: potency means the concentration at half of the fitted maximal effect
How it was run: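 Cells at 1000/well were given compound 4 h after plating in an 11-point series. Viability was read by CellTiter-Glo luminescence after 72 h at 37 degrees C.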

[6] = HPAF-II 24hr Apoptosis Induction qHTS against the NCATS CANVASS Library (AID 1347356)
How it was run: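 HPAF-II cells (500/well) exposed to compounds in 11-point series for 24 h at 37 degrees C; caspase-3/7 activity read by Caspase-Glo luminescence after 15 min at room temperature. Doxorubicin titration as control.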

[7] = HEK293 18hr Apoptosis Induction qHTS against the NCATS CANVASS Library (AID 1347357)
How it was run: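 Natural products applied to HEK293 for 18 hr; Caspase-Glo 3/7 readout.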

[8] = HEK293 24hr Apoptosis Induction qHTS against the NCATS CANVASS Library (AID 1347359)
How it was run: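 Caspase-3/7 activation measured as luminescence from the DEVD-based Caspase-Glo reagent, 15 min at room temperature, following 24-hour compound treatment of HEK293 cells.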

[9] = test system: NAD(P)H diaphorase (Clostridium kluyveri); assay: Diaphorse counterscreen qHTS: Assay Interference Panel against the NCATS CANVASS Library (AID 1347362)
How it was run: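 Counterscreen for coupling-enzyme interference: resorufin fluorescence from resazurin/NADH turnover, read after 5 min at room temperature. Compounds were tested over an 11-point series after 15 min dark preincubation with diaphorase in PBS-Tween.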

[10] = molecular target: Luciferin 4-monooxygenase (Photinus pyralis) (UniProt P08659); assay: Firefly luciferase counterscreen qHTS: Assay Interference Panel against the NCATS CANVASS Library (AID 1347363); further: series mostly up to about 57 µM
Sequence of Luciferin 4-monooxygenase (Photinus pyralis) (P08659 whole entry, looked up): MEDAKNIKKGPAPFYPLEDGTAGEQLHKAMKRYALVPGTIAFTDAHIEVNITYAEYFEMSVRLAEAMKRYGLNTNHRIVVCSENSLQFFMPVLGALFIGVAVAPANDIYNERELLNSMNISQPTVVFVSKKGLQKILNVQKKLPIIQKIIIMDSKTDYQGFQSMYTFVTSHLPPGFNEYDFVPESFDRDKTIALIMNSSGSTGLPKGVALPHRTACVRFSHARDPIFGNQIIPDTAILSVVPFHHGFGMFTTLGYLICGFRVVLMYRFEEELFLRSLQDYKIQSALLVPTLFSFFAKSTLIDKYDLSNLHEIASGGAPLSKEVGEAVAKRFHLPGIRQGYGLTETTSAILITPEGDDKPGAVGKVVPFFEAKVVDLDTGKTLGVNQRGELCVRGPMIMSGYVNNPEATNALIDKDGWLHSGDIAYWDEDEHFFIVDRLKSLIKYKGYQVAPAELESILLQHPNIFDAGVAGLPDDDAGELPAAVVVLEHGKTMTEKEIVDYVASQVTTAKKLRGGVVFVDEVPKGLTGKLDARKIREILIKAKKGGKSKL
How it was run: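 Luminescence inhibition readout: compounds (11-point qHTS) sat 15 min at room temperature with substrate mix (0.013 mM luciferin and ATP), then firefly luciferase was added and signal read 5 min later.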

[11] = SDT Cancer Cell Toxicity qHTS against the NCATS CANVASS Library (AID 1347365); further: potency means the concentration at half of the fitted maximal effect; nearly all actives have a fitted effect of over 60% in size
How it was run: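 SDT dog glioma cells (500/well) exposed to an 11-point compound series for 72 hr at 37C, 5% CO2. Cytotoxicity read as ATP content by CellTiterGlo luminescence; bortezomib titration as control.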

[12] = KB-3-1 Cancer Cell Toxicity qHTS against the NCATS CANVASS Library (AID 1347366); further: potency means the concentration at half of the fitted maximal effect; nearly all actives have a fitted effect of over 75% in size
How it was run: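 Cytotoxicity toward KB-3-1 cells (500/well, DMEM + 10% FBS) was scored by CellTiter-Glo luminescence following 72 hr exposure at 37C, with bortezomib titrated as control.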

[13] = G06 Cancer Cell Toxicity qHTS against the NCATS CANVASS Library (AID 1347368); further: potency means the concentration at half of the fitted maximal effect; nearly all actives have a fitted effect of over 60% in size
How it was run: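 G06 dog glioma cells, 500 per well, exposed 72 hr at 37C, 5% CO2 to compounds in an 11-point series. Cytotoxicity read as ATP content by CellTiterGlo luminescence.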

[14] = MCF7 Cancer Cell Toxicity qHTS against the NCATS CANVASS Library (AID 1347369); further: series mostly up to about 46 µM
How it was run: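 This 72 hr qHTS scored MCF7 viability by CellTiterGlo luminescence, with 500 cells/well; bortezomib titration ran as control.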

[15] = qHTS for ATAD5 Antagonist screened against the NCATS CANVASS Library (AID 1347370);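 further: HEK293T cells carrying an ATAD5 luciferase reporter co-treated with 10 µM 5-fluorouridine; series mostly up to about 46 µM; nearly all actives have a fitted effect of over 65% in size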
How it was run: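 HEK293T cells with stably integrated ATAD5-luciferase reporter, 2000/well, 5 h attachment; compounds plus 10 µM 5-fluorouridine, 16 h at 37 °C. Luciferase luminescence read, with CellTiter-Fluor viability read first.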

[16] = molecular target: Nuclear receptor subfamily 1 group I member 3 (Homo sapiens) (UniProt Q14994); assay: qHTS for Constitutive Androstane Receptor (CAR) Antagonist screened against the NCATS CANVASS Library (AID 1347372); further: potency means the concentration at half of the fitted maximal effect
Sequence of Nuclear receptor subfamily 1 group I member 3 (Homo sapiens) (Q14994 whole entry, looked up): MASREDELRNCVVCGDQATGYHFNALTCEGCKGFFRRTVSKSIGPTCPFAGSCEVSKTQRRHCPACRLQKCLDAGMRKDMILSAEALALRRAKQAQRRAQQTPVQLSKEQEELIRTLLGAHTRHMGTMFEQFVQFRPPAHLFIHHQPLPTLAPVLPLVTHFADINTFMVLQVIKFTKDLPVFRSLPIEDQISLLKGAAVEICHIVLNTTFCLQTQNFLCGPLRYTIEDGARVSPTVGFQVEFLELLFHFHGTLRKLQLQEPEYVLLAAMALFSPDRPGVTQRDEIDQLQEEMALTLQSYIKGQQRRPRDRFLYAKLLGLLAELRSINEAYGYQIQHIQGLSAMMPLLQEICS
How it was run: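 HepG2-CYP2B6-hCAR double-stable cells plated, 4hr attach; cpd pin-transferred; CITCO 50 nM final; 24hr 37C/5% CO2; CellTiter-Fluor 1hr (fluorescence), then ONE-Glo luminescence.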

[17] = molecular target: Nuclear receptor subfamily 1 group I member 3 (Homo sapiens) (UniProt Q14994); assay: qHTS for Constitutive Androstane Receptor (CAR) Agonist screened against the NCATS CANVASS Library (AID 1347373);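 further: every well also contained 1.5 µM PK11195 alongside the test compound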
How it was run: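 HepG2 cells stably carrying hCAR and a CYP2B6-2.2kb luciferase reporter, treated 24hr at 37C with compounds plus 1.5uM PK11195; activation by ONE-Glo luminescence, viability by CellTiter-Fluor.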

[18] = qHTS for Hypoxia signaling pathway (HIF-1) antagonists against the NCATS CANVASS Library (AID 1347374); further: potency means the concentration at half of the fitted maximal effect; nearly all actives have a fitted effect of over 60% in size
How it was run: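 HRE-bla ME-180 cells in medium with 0.5% dialyzed FBS received compounds (11-point series) plus CoCl2 (60 uM addition stock) for 17 hrs at 37C. Beta-lactamase activity read with CCF4 (405 nm ex, 460/530 nm em); CellTiter-Glo viability measured in same wells.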

[19] = qHTS for Inflammasome Signaling Inhibitors: IL-1-beta AlphaLISA screen against the NCATS CANVASS Library (AID 1347379);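 further: human THP-1 cells primed with LPS then triggered with ATP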
How it was run: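 THP-1 cells pretreated 1 hr with compound (up to 57.5 uM final), then stimulated with LPS (250 ng/mL final) and ATP (1.25 mM final). Secreted IL-1B measured by AlphaLISA after 16 hr; glyburide as positive control.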

[20] = qHTS for Antimalaria activity screened against the NCATS CANVASS Library (AID 1347380); further: potency means the concentration at half of the fitted maximal effect; nearly all actives have a fitted effect of over 40% in size
How it was run: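 Red blood cells infected with P. falciparum Dd2 (2.5% hematocrit final, 0.3% parasitemia) were exposed to compounds in an 11-point qHTS series for 72 hr at 37C under 5% O2 and 5% CO2. Lysis buffer with SYBR Green was then added for 18 hr, and fluorescence was read at 485/535 nm.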

[21] = Inflammasome Signaling qHTS Counterscreen: IL-1-beta AlphaLISA counterscreen against the NCATS CANVASS Library (AID 1347381);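 further: cell-free check with purified IL-1β in medium and no THP-1 cells; series mostly up to about 57 µM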
How it was run: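 Cell-free interference check: compounds added to medium spiked with 4 pg purified IL-1β. Anti-IL-1β acceptor beads (6 ug/mL) with 0.6 nM biotinylated antibody added for 1 h at RT, then streptavidin donor beads (24 ug/mL) for 30 min in the dark. AlphaLISA read at 680/615 nm.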

[22] = Cytotoxicity qHTS for assessment of Hepg2 cells membrane integrity screened against the NCATS CANVASS Library (AID 1347387)
How it was run: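 HepG2 cells (2000/well) attached overnight, then exposed 5 hr at 37C to compounds in an 11-point series (0.59 nM - 46 uM final). LDH release from damaged membranes read fluorometrically (CytoTox-ONE; 560/590 nm) after 10 min at room temperature.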

[23] = qHTS assay for small molecule disruptors of mitochondrial membrane potential screened against the NCATS CANVASS Library (AID 1347389)
How it was run: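 HepG2 cells (2,000/well) plated overnight, then exposed to compounds in 11-point qHTS series for 1 h at 37C before 30 min Mito-MPS dye; depolarization read as fall in red aggregate (590 nm) to green monomer (535 nm) fluorescence.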

[24] = qHTS for activators of Nrf2/ARE signaling pathway screened against the NCATS CANVASS Library (AID 1347391); further: nearly all actives have a fitted effect of over 60% in size
How it was run: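 ARE-bla HepG2 beta-lactamase reporter cells exposed to compounds for 16 h at 37C; CCF4 substrate 2 h, fluorescence at ex 405 nm, em 460/530 nm. Viability by CellTiter-Glo luminescence.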

[25] = qHTS for activators of dead-cell proteases activity screened against the NCATS CANVASS Library (AID 1347392);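 further: luminescence from protease leaking out of membrane-damaged cells cleaving impermeant substrate; rising signal means more cytotoxicity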
How it was run: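 Compounds are pin-transferred onto attached HepG2 cells, giving 11 final concentrations. After 5 h at 37C, AAF-aminoluciferin reagent is added and luminescence is recorded at room temperature.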

[26] = Vero-766 cells viability qHTS against the NCATS CANVASS Library: Counterscreen for Zika virus inhibition assay (AID 1347394)
How it was run: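 Counterscreen for toxicity: Vero 766 cells exposed 72 h to an 11-point compound series, viability by CellTiter-Glo.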

[27] = qHTS for inhibitors of Rabies Virus screened against the NCATS CANVASS Library (AID 1347402; calls by dose curve; further: series mostly up to about 46 µM)
[28] = Primary qHTS for small molecule stabilizers of the endoplasmic reticulum resident proteome: Secreted ER Calcium Modulated Protein (SERCaMP) assay (AID 1508630)
How it was run: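 GLuc-SERCaMP-expressing SH-SY5Y cells, pretreated 16 h with compound, are challenged with thapsigargin to empty ER calcium stores; after 4 h, coelenterazine is added directly to the medium and luminescence is imaged.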

Measured: Potency

C=C1[C@@H](C)[C@H]2[C@H](Cc3ccccc3)NC(=O)[C@]23OC(=O)/C=C/[C@H](O)CCC[C@@H](C)C/C=C/[C@H]3[C@@H]1O
inactive: [1] | [2] | [4] | [6] | [7] | [8] | [9] | [10] | [14] | [15] | [17] | [19] | [21] | [22] | [23] | [24] | [25] | [27] | [28]
active: [3] 5.94 µM | [5] 13.3 µM | [11] 2.64 µM | [12] 4.69 µM | [13] 2.35 µM | [16] 8.31 µM | [18] 2.11 µM | [20] 4.2 µM | [26] 13.2 µM
